SMILES strings stand for the structures. Out of some 340,000 compounds screened, about 530 (0.16%) were called active. Another 2% or so got no clear call; they are omitted. This is one part of a sample in which actives are shown more often than they occur. No stated cut-off is given here; in the data, active means activity change below about -80%; inconclusive means between about -30% and that limit; inactive means weaker than that.

Data on 96 compounds can be found in PubChem BioAssay AID540267 (National Center for Advancing Translational Sciences (NCATS), 2011).
On the % scale 0 is the no-effect control and ±100 the full control effect.

A short description of the assay: Small Molecules that selectively kill Giardia lamblia: qHTS.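 Further: parasites exposed to compound for two days anaerobically before the ATP read.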 To be noted: Giardia lamblia trophozoite viability; at 7.66 µM; stronger effect = lower value. An excerpt:
Giardia lamblia is a human pathogen afflicting impoverished nations, and the most common cause of outbreaks of diarrhea in the United States. Giardia has been classified by the CDC as a category B bioterrorism organism. The favored anti giardiasis drugs in the US are metronidazole or tinidazole, compounds that have undesirable side effects. Moreover, increasing resistance to drug regimes and recurrence are a concern. It is thus clear that alternative drug treatments are needed.
In a collaboration between the University of Maryland, College Park and the NIH Chemical Genomics Center, a bioluminescence Giardia viability assay based on the trophozoites' ATP content was developed. This assay is suitable for high throughput screening, and miniaturized the assay for compound screening in 1536-well plates. The goal of the project is to screen the Molecular Libraries Small Molecule Repository (MLSMR) for compounds that selectively kill Giardia trophozoites.
NIH Chemical Genomics Center [NCGC]
NIH Molecular Libraries Probe Centers Network [MLPCN]
Assay Submitter (PI): Osnat Herzberg, University of Maryland, College Park, MD.
1. Dispense 2 ul/well media
2. Dispense 23 nl/well compounds
3. Dispense 4 ul/well Giardia trophozoites at a concentration of 100 cells/well
4. Incubate 48 hrs at 37 deg C anaerobically
5. Dispense 4 ul/well ATPLite 1-Step Luminescence assay kit
6. Incubate 15-30 min at room temperature
7. Read luminescence signal on ViewLux plate reader
With `NC(CSC1(c2ccccc2)c2ccccc2-c2ccccc21)C(=O)O` (stereo unspecified), the activity change is -0.132% (inactive). As to `COC(=O)C1=C(C(=O)c2ccc(C)cc2)C(c2ccccc2)n2nnnc2N1` (stereo unspecified), the activity change is 2.03% (inactive).

On to `O=C(c1ccc(N2CCOCC2)c([N+](=O)[O-])c1)N1CCN(c2ccccc2F)CC1`, for which the activity change is 8.07% (inactive). The value for `C[C@H](CO)N1C[C@H](C)[C@H](CN(C)C(=O)Nc2ccc(C(F)(F)F)cc2)Oc2c(NC(=O)c3ccncc3)cccc2C1=O` was -89.7% (active); that for `O=[N+]([O-])/C=C1\CCCCCN1` was -16.8% (inactive); that for `CC(C)c1cc(C(=O)N/N=C/C(Br)=C/c2ccccc2)n[nH]1` was 15.8% (inactive). Consider `NCCCNC(=S)NCCCN(Cc1ccc(Cl)cc1)c1ccc(Br)cn1`, for which the activity change is -3.06% (inactive). With `COc1ccc(-c2ccc(C3C4C=CCCC4(C)C(=O)N3Cc3ccccc3)c(F)c2)cc1OC` (stereo unspecified), the activity change is 5.8% (inactive). Take `COC(=O)c1ccc(NC(=O)CN(c2ccc(C)cc2)S(=O)(=O)c2c(C)n[nH]c2C)cc1`: the activity change is 12.5% (inactive).

Consider `CCOc1ccc(C(C)=O)cc1CSc1nnc(-c2ccncc2)n1CCOC`, for which the activity change is 1.79% (inactive). Take `OC[C@@H]1O[C@H](n2cnc3c(SCc4ccccc4)ncnc32)[C@H](O)[C@H]1O`: the activity change was 7.24% (inactive). Regarding `CCN(CC)S(=O)(=O)c1ccc(N2CCCC2)c(NC(=O)c2ccc([N+](=O)[O-])o2)c1`, the activity change was -96.4% (active).

For the compound `O=C(CN1C(=O)NC2(CCCCCC2)C1=O)NCc1cccs1`, the activity change was -9.8% (inactive).

As to `O=C(Nc1cc(S(=O)(=O)N2CCCCC2)ccc1Cl)C1COc2ccccc2O1` (stereo unspecified), the activity change was 9.58% (inactive). With `CCOC(=O)CSc1nnc(CNC(=O)c2ccco2)n1-c1ccc(F)cc1`, the activity change is -0.714% (inactive). The same measure for `Cc1cc(C(=O)N/N=C/c2cc([N+](=O)[O-])cc(C)c2O)n[nH]1`: -15.8% (inactive). The same measure for `Cc1nnc(SC(C(=O)Nc2cc(Cl)cc(Cl)c2)c2ccccc2)[nH]c1=O` (stereo unspecified): 24.1% (inactive). With `OCCNc1ncnc2oc(-c3ccco3)c(-c3ccco3)c12`, the activity change was -2.77% (inactive).

As to `Cc1n[nH]c(C)c1S(=O)(=O)N1CCCC(C(=O)NCC2COc3ccccc3O2)C1` (stereo unspecified), the activity change is 1.3% (inactive).

In the case of `Cc1ccc2ccc3c(c2n1)NS(=O)(=O)c1ccccc1-3`, the activity change was -5.37% (inactive). On to `O=C(NNC(=O)c1ccccc1[N+](=O)[O-])Nc1ccccc1C(F)(F)F`, for which the activity change was -21.9% (inactive). As to `O=C(Nc1ncc([N+](=O)[O-])s1)C1COc2ccccc2O1` (stereo unspecified), the activity change was -95.9% (active). For the compound `O=c1onc(-c2c(F)cccc2F)n1-c1ccccc1Cl`, the activity change is -18.5% (inactive). Take `c1ccc(Cn2nnc3c(N4CCCCC4)ncnc32)cc1`: the activity change is 6.21% (inactive). The same measure for `CC(C)C(NC(=O)C1CCC(C(C)(C)C)CC1)C(=O)NCCCN1CCCCC1` (stereo unspecified): -2.26% (inactive); for `Cc1nn(CCOc2ccc(Br)cc2)c(C)c1[N+](=O)[O-]`: -11% (inactive). With `CN(CCC#N)c1ncnc2scc(-c3ccccc3)c12`, the activity change was -2.98% (inactive). The value for `COC(=O)C1=C(C)N(C)C(=O)NC1c1ccc([N+](=O)[O-])o1` (stereo unspecified) was -87.4% (active); that for `Cc1noc(C)c1NC(=O)Nc1ccc2c(c1)C(=O)N([C@H](C)CO)C[C@H](C)[C@@H](CN(C)C(=O)Nc1ccc(C(F)(F)F)cc1)O2` was 41.7% (inactive). Regarding `COc1ccc(C2CC(O)(c3ccccc3)Oc3cc(C)cc(C)c32)cc1` (stereo unspecified), the activity change was -2.28% (inactive). Regarding `COc1ccc(-c2nc3c(c(SCC(=O)Nc4ccc(C(=O)O)cc4)n2)Cc2ccccc2O3)cc1`, the activity change was 9.92% (inactive). The same measure for `Oc1ccc(Cl)cc1C1C=C(c2ccc3c(c2)OCO3)NC(c2c(F)cccc2Cl)N1` (stereo unspecified): -23.4% (inactive); for `CCN(CC)c1nc(C#N)nc(OC)n1`: -9.05% (inactive); for `CC(C)C(=O)N1c2ccccc2NC2=C(C(=O)CCC2)C1c1ccc(N(C)C)cc1` (stereo unspecified): 1.62% (inactive). On to `O=C(O)C1CCC(CNS(=O)(=O)c2ccc(Br)cc2)CC1` (stereo unspecified), for which the activity change was 18.6% (inactive). For the compound `C=CCSc1nnc(N2C(=O)C(O)=C(C(=O)c3ccco3)C2c2ccc(F)cc2)s1` (stereo unspecified), the activity change is -13.6% (inactive).

As to `COc1ccc2c(C)cc(SCC(=O)NCC3CCCO3)nc2c1` (stereo unspecified), the activity change is -1.83% (inactive). As to `COC(=O)N/N=C/c1ccc(-c2ccc(Cl)c(Cl)c2)o1`, the activity change is -7.13% (inactive). The value for `Cc1ccc(-c2nnc3ccc(SCC(N)=O)nn23)cc1` was 5.27% (inactive). As to `CCC(=O)c1ccc(OCC(=O)N(CC)CC2COc3ccccc3O2)cc1` (stereo unspecified), the activity change is 5.76% (inactive).

On to `COc1ccc2c(c1)CC[C@@H]1[C@@H]2CC[C@]2(C)C(=O)CC[C@@H]12`, for which the activity change is 2.55% (inactive). Regarding `COC(=O)C1=C(C)N(C)C(=S)NC1c1ccccc1` (stereo unspecified), the activity change was -6.21% (inactive).

On to `NC(=O)c1ncn([C@@H]2O[C@H](CN=C3NS(=O)(=O)c4ccccc43)[C@@H](O)[C@H]2O)n1`, for which the activity change is -14.2% (inactive). Consider `CC1C/C(=N/NC(=O)c2cccs2)CC(C)(C)C1` (stereo unspecified), for which the activity change is 4.93% (inactive).

As to `Cn1c(-c2ccco2)nc2cc3ccccc3cc21`, the activity change was -82.6% (active). As to `CC(C)Cc1nnc(NC(=O)CCc2ccccc2)s1`, the activity change was -6.99% (inactive). For `CC(C)C(C)NC(=O)COc1nc2ccccc2nc1N(C)C1CCCCC1` (stereo unspecified), the activity change is 0.279% (inactive).

Turning to `O=C(Nc1ccc(Br)cn1)c1ccc([N+](=O)[O-])o1`, the activity change was -87.6% (active). Turning to `CC(Nc1nc(N2CCOCC2)nc2ccccc12)c1ccccc1` (stereo unspecified), the activity change is 4.71% (inactive). Consider `CCCCN(C1CCS(=O)(=O)C1)S(=O)(=O)c1ccc(C(C)C)cc1` (stereo unspecified), for which the activity change was -8.89% (inactive). In the case of `Cc1ccc(SCC(CC(C)C)N2CCN(CCc3ccccc3)CCC2=O)cc1` (stereo unspecified), the activity change is -1.92% (inactive). With `COC(=O)C(C)N=Cc1ccccc1` (stereo unspecified), the activity change was -3.67% (inactive).

With `CCOc1ccc(NC(=O)CN(C)C(=O)Cn2c(=O)cnc3ccccc32)cc1OCC`, the activity change is 3.18% (inactive). On to `CCCN1CCC(=O)N(C(CSc2ccc(C)cc2)Cc2ccccc2)CC1` (stereo unspecified), for which the activity change is 13% (inactive).

Consider `O=[N+]([O-])c1ccc(C=Nc2ccc(Cl)cc2Cl)s1`, for which the activity change was 12% (inactive). For the compound `C=CCOc1ccc(/C=C/C(=O)OCC(=O)NC(C)c2ccc(F)cc2)cc1` (stereo unspecified), the activity change is -21.6% (inactive). For the compound `Cc1cccc(/C=N/NC(=O)CNc2cccc3ccccc23)n1`, the activity change was -9.25% (inactive). With `COC(=O)CCc1ccccc1S(=O)(=O)N(CCC(=O)OC)Cc1ccccc1`, the activity change is 9.42% (inactive). With `COc1ccc(CN(Cc2ccccc2)C(=O)c2ccc(O)cc2)cc1COc1ccc(NC(C)=O)cc1`, the activity change was 41.3% (inactive). `COc1ccc(S(=O)(=O)N2CCOCC2)cc1NC(=O)Cc1c(F)cccc1Cl`: the activity change is 0.481% (inactive). Turning to `Cc1nc(-c2ccccc2)cn2c1nc1ccccc12`, the activity change was 7.53% (inactive). As to `COc1ccc(CN2CCC(=O)c3ccccc3S2(=O)=O)cc1`, the activity change was -21.5% (inactive). As to `COc1ccc2nc(N3C(=O)C(O)=C(C(=O)c4ccco4)C3c3ccco3)sc2c1` (stereo unspecified), the activity change is 1.49% (inactive). Turning to `CN(CC(=O)Nc1ccc(OC(F)(F)F)cc1)C(=O)C1CCC1`, the activity change was 29.9% (inactive). As for `COc1ccc(-c2nc(=N)sn2-c2ccccc2)cc1`, the activity change was 5% (inactive).

In the case of `O=C(Cc1c(F)cccc1Cl)Nc1ncc([N+](=O)[O-])s1`, the activity change was -90.9% (active). Take `C/C(=N\Nc1nncc2ccccc12)c1ccc(Cl)c([N+](=O)[O-])c1`: the activity change is -7.6% (inactive). As for `CCCN1CCC(=O)N(C(CSc2ccc(OC)cc2)Cc2ccccc2)CC1` (stereo unspecified), the activity change is -25.3% (inactive). Consider `CN(c1ccc2nc3ccccc3c(=O)n2n1)C1CCCCC1`, for which the activity change was -82.4% (active).

In the case of `O=C(N/N=C/c1ccc([N+](=O)[O-])o1)c1cn(-c2ccccc2)nc1-c1ccc(F)cc1`, the activity change was -93% (active). In the case of `Brc1nc2ncnc(NCc3ccco3)c2[nH]1`, the activity change was -4.89% (inactive). Regarding `CC1CC(C)(C)CC2(C1)NC(=O)N(CC(=O)Nc1nccs1)C2=O` (stereo unspecified), the activity change is 7.14% (inactive). With `CCc1ccc(OCCCn2c(CCCNC(=O)C3CCCCC3)nc3ccccc32)cc1`, the activity change was -7.56% (inactive). The same measure for `CCOc1ccc(NC(=O)CSc2nnc3c(n2)[nH]c2ccc(S(=O)(=O)N4CCOCC4)cc23)cc1`: -27.7% (inactive).

Consider `N#Cc1c(N)nc2c(c1N)CC(C(F)(F)F)O2` (stereo unspecified), for which the activity change was -7.55% (inactive). For the compound `CC1(C)c2[nH]c3ccccc3c2C[C@H]2C(=O)N(N)CC(=O)N21`, the activity change was -11.4% (inactive).

In the case of `COC(=O)c1ccc(OCC(O)CN(CCO)CC(O)Cn2ccc3ccccc32)cc1` (stereo unspecified), the activity change is 8.7% (inactive). In the case of `C=CCn1c(CCNC(=O)c2ccccc2F)nnc1SCC(=O)Nc1ccc(OC)cc1`, the activity change was 1.96% (inactive). As for `O=[N+]([O-])c1ncc(Br)cc1Nc1ccccc1`, the activity change was -90.1% (active). Take `O=c1c([N+](=O)[O-])cccn1Cc1ccc(F)cc1Cl`: the activity change is -94.3% (active).

Consider `CCN(CC)S(=O)(=O)c1ccc(N2CCOCC2)c(NC(=O)c2ccc(=O)n(C)n2)c1`, for which the activity change was -7.96% (inactive).

For `CCOc1cc2[nH]c(=O)n(CCC(=O)NCc3ccc(OC)cc3)c(=O)c2cc1OCC`, the activity change is -9.64% (inactive).

As for `Cc1ncc([N+](=O)[O-])n1CCOC(=O)c1ccc(Br)cc1`, the activity change was -80.4% (active). The same measure for `CC/C(=C(/c1ccccc1)c1ccc(OCC[N+](C)(C)C)cc1)c1ccccc1`: 8.29% (inactive). `COc1ccc(Br)cc1C1C2C=CCC(C)C2C(=O)N1Cc1ccccc1` (stereo unspecified): the activity change was 20% (inactive). For `O=C(NCCCN1CCOCC1)c1cn(-c2ccccc2)nc1-c1ccc(F)cc1`, the activity change is -14.8% (inactive).

Regarding `CCOCN(C(=O)Cn1c(C(C)O)nc2ccccc21)c1c(C)cccc1CC` (stereo unspecified), the activity change is 8% (inactive). In the case of `O=C(c1ccc2nc(N3CCOCC3)sc2c1)N1CCN(c2ccc(Cl)cc2)CC1`, the activity change is -10.4% (inactive). For the compound `CN(C)S(=O)(=O)c1cc(C(=O)Nc2ccn(C)n2)c(Cl)cc1Cl`, the activity change is 4.66% (inactive). With `C=C1CCN(C(CC(C)C)C(=O)NCc2cc(OC)c(OC)c(OC)c2)S(=O)(=O)c2ccccc21` (stereo unspecified), the activity change is -2.48% (inactive). The same measure for `CC1(C)OC(=O)N2CCc3ccccc3C21C` (stereo unspecified): -12.9% (inactive); for `O=C(Nc1cccc2cccnc12)C(F)(F)F`: 11.7% (inactive); for `Cc1ccc(CNC(=O)C2(C(F)(F)F)C/C(=C\CCO)CCCO2)o1` (stereo unspecified): -14.6% (inactive).

Regarding `COc1ccc(OCCn2ccnc2C)cc1`, the activity change was 8.15% (inactive).

With `CCc1nn(CC(=O)N2CCN(CC)CC2)c(=O)c2cccn12`, the activity change was -17.4% (inactive). `Cc1ccc(Nc2c(-c3ccc(C)s3)nc3ccccn23)cc1`: the activity change is 1.31% (inactive).
